According to ChEMBL document CHEMBL3988442, “University of Dundee, Small-Polar-MMV Screening Library” (2021):
For some of these results: Entries with a potency or affinity are not part of this list.

Tests used:
Design in all cases: scale not given: direction of the effect not stated beside the values
[1] = biological target: Protein translocase subunit SecA (Escherichia coli (strain K12)) (UniProt P10408); test: Assay to Identify E. coli SecA ATPase Inhibitors; format: functional; conditions: 30 µM
Sequence of Protein translocase subunit SecA (Escherichia coli (strain K12)) (P10408 whole entry): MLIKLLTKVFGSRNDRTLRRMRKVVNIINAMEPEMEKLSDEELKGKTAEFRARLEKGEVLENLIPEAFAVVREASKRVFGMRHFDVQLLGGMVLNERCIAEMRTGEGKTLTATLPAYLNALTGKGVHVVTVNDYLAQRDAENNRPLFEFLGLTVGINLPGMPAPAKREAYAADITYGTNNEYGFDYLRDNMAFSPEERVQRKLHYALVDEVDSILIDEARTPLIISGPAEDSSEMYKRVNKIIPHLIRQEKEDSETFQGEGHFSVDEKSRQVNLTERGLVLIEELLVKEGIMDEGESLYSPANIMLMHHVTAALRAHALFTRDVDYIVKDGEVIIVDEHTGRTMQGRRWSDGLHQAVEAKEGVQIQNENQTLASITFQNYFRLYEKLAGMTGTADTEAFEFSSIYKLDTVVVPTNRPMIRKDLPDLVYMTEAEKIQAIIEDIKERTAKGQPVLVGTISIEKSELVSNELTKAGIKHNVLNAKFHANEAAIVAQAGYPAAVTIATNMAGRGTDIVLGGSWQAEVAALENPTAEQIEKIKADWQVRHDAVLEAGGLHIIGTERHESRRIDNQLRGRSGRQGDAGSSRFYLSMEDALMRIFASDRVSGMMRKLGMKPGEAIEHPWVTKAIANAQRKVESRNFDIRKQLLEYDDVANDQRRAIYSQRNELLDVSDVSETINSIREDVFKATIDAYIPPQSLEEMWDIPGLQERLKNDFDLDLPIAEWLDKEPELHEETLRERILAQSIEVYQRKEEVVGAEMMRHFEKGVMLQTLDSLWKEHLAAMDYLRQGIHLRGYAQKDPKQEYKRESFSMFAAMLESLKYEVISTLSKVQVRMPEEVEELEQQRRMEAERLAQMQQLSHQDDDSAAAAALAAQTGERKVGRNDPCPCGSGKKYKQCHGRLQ

[2] = biological target: T1, Ubiquitin-activating enzyme e1, putative (Leishmania donovani (strain BPK282A1)) (UniProt E9BSI1); test: Leishmania donovani Ubiquitin Activating Enzyme (LdE1); format: functional; conditions: 30 µM
T1 sequence (whole entry): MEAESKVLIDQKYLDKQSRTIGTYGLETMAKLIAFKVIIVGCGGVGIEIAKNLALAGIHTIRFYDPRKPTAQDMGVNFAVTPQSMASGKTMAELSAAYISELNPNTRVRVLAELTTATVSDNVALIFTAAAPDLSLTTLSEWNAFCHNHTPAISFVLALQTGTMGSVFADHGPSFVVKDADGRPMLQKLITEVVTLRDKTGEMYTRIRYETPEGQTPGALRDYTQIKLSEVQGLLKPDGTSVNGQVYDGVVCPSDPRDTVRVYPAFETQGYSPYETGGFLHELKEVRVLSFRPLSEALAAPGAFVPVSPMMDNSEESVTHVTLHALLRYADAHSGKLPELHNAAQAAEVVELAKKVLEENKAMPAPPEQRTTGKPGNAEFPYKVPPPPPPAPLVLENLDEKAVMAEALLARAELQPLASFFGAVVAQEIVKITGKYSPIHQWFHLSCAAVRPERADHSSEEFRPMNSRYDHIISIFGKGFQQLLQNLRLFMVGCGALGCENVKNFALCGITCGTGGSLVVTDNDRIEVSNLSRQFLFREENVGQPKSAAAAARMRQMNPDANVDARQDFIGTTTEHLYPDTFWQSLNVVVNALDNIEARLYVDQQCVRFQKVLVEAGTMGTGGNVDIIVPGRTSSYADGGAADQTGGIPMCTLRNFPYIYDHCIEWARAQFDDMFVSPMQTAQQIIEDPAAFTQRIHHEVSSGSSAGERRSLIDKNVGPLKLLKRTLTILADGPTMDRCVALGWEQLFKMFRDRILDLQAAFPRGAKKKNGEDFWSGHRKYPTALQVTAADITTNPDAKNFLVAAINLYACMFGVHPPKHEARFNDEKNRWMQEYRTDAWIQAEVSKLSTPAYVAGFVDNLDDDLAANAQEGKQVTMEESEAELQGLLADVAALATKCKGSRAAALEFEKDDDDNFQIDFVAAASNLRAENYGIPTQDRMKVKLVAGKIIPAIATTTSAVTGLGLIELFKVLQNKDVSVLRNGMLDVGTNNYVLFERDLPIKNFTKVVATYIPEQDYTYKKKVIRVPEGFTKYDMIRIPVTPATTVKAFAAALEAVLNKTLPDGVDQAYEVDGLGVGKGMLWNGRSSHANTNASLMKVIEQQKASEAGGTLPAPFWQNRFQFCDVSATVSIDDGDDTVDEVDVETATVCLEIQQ

[3] = biological target: AMP-activated protein kinase, AMPK (Homo sapiens) (UniProt P54646+O43741+P54619+Q9UGJ0+Q9Y478+Q13131+Q9UGI9); test: AMP-dependent Kinase enzyme assay. An in vitro enzyme assay that detects ADP turnover that is directly proportional to AMPK activity. This uses naive AMPK that is activated during the assay with MK-8722; format: functional; conditions: 30 µM
[4] = biological target: Sialic acid-binding Ig-like lectin 9 (Homo sapiens) (UniProt Q9Y336); test: Hs-Siglec9 ALPHAscreen SOP 20170721; conditions: 10 µM
Sequence of Sialic acid-binding Ig-like lectin 9 (Homo sapiens) (Q9Y336 whole entry): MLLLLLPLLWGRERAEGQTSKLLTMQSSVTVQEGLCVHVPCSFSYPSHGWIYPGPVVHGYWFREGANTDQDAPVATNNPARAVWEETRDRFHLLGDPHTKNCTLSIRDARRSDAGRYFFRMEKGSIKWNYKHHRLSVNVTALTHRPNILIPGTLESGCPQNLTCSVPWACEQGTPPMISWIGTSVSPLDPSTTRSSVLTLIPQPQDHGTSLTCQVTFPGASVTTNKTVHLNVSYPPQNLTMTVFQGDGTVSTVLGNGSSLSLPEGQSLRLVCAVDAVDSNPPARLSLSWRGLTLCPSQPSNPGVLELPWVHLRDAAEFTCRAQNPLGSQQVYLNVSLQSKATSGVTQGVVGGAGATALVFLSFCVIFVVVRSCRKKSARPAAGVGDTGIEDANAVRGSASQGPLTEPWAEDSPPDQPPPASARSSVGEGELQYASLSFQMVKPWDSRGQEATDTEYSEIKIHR

[5] = system: Trypanosoma cruzi; test: Trypanosoma cruzi phosphomannomutase and mannose-1-phosphate guanylyltransferase assay; format: functional; conditions: 10 µM
[6] = biological target: T2, Arginase-2, mitochondrial (Homo sapiens) (UniProt P78540); test: in vitro enzyme assay to detect the production of urea directly proportional to the activity of Arginase II; format: functional; conditions: 33.3 µM; note: in the data most compounds retested in dose-response had high values
T2 sequence (whole entry): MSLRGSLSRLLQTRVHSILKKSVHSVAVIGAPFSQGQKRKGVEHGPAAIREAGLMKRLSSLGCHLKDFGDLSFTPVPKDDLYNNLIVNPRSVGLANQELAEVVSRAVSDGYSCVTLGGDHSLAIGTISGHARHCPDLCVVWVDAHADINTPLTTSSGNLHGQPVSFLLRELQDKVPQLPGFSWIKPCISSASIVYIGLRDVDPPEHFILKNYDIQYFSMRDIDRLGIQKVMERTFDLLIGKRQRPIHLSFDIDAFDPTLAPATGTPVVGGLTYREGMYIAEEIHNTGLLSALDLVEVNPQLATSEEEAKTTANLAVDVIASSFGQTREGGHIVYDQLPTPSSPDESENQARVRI

[7] = biological target: T3, Proteasome subunit beta (Trypanosoma cruzi) (UniProt O96673); test: Trypanosoma cruzi proteasome chymotrypsin-like activity (TcProtChymo) assay.; note: in the data most compounds retested in dose-response had high values; format: functional; conditions: 9.37 µM
T3 sequence (whole entry): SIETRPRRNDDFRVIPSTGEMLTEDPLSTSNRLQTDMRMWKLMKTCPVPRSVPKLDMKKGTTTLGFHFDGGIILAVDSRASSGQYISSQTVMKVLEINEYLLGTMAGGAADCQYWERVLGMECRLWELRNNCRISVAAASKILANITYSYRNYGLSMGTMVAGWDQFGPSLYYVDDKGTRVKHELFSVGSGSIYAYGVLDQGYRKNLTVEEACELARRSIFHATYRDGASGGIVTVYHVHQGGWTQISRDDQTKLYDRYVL

[8] = organism: Homo sapiens; test: To identify inhibition of the IFN signalling (Jak-Stat) pathway via expression of an eGFP reporter gene under the control of an IFN-stimulated response element (ISRE) containing MxA promoter.; format: functional; conditions: 30 µM
[9] = biological target: T4, Tyrosyl-tRNA synthetase, putative (Trypanosoma cruzi (strain CL Brener)) (UniProt Q4DSP6); test: Trypanosoma cruzi tyrosyl tRNA synthetase (TcYRS) _High Tyrosine SOP; format: functional; conditions: 30 µM; note: in the data most compounds retested in dose-response had high values
T4 sequence (whole entry): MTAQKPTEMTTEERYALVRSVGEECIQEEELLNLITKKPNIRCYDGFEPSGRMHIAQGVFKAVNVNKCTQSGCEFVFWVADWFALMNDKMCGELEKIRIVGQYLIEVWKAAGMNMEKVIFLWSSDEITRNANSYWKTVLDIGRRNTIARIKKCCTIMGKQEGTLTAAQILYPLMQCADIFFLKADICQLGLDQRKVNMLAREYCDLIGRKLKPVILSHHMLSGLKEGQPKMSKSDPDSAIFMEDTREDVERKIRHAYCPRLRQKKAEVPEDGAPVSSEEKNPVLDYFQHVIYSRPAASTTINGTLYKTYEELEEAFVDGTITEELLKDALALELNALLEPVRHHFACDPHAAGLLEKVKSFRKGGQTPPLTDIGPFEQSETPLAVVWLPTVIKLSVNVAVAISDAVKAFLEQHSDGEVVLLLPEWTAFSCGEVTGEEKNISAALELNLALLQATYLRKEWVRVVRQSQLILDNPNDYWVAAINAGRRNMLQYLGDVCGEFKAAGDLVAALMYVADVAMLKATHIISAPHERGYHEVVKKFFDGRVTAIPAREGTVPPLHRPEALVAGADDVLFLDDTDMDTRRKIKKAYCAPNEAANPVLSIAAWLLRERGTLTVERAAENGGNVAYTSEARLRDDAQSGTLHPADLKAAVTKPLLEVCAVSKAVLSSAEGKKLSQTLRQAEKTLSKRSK

[10] = biological target: T4, Tyrosyl-tRNA synthetase, putative (Trypanosoma cruzi (strain CL Brener)); test: Trypanosoma cruzi tyrosyl tRNA synthetase (TcYRS) SOP; format: functional; conditions: 30 µM
[11] = biological target: Chromo domain-containing protein 1 (Saccharomyces cerevisiae (strain ATCC 204508 / S288c) (Baker's yeast)) (UniProt P32657); test: ScCHD-1 Enzyme Inhibition Assay; format: functional; conditions: 30 µM; note: in the data most compounds retested in dose-response had high values
Sequence of Chromo domain-containing protein 1 (Saccharomyces cerevisiae (strain ATCC 204508 / S288c) (Baker's yeast)) (P32657 whole entry, the tested form may be a part): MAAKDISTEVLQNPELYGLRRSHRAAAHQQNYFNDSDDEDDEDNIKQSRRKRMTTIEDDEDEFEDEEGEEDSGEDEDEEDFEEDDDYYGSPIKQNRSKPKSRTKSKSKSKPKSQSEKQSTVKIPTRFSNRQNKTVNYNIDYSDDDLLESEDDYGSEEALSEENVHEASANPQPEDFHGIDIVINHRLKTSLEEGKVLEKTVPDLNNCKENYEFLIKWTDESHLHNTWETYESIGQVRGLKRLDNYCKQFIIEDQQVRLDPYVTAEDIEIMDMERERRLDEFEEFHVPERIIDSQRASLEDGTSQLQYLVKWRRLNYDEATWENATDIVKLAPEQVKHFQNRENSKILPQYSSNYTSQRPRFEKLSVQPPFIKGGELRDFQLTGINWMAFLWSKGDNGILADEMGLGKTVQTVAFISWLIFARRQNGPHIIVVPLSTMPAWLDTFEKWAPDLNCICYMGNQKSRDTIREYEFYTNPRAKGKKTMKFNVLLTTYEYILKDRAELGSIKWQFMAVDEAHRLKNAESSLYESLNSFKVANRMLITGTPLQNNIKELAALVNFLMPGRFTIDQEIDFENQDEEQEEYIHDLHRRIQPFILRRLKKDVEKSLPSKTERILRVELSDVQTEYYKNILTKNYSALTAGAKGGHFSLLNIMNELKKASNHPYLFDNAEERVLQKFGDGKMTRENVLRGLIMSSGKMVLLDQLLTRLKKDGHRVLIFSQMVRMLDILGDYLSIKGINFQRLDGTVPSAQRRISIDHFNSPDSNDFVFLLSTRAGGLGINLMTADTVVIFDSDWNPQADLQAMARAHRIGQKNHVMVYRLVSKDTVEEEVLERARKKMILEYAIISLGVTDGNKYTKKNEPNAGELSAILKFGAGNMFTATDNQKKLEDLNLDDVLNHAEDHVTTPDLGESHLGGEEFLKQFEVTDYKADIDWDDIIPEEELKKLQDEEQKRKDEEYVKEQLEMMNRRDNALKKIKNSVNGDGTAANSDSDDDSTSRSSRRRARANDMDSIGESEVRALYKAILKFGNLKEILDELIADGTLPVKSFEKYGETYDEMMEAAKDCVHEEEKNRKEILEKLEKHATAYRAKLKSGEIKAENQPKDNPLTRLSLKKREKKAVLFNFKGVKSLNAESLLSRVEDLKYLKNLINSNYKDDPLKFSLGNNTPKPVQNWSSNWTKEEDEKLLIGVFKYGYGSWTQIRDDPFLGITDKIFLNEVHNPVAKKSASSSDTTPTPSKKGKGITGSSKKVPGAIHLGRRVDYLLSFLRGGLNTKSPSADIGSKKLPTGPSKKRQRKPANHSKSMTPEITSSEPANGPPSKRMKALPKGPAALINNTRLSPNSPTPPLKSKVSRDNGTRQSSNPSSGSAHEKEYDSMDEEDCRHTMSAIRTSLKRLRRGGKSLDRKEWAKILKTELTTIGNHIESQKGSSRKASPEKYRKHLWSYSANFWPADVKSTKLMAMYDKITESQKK

SMILES | Percent Effect [1] | Percent Effect [2] | Percent Effect [3] | Percent Effect [4] | Percent Effect [5] | Percent Effect [6] | Percent Effect [7] | Percent Effect [8] | Percent Effect [9] | Percent Effect [10] | Percent Effect [11]
CC(=O)c1cccc(NC(=O)COc2c(C)n(C)ccc2=O)c1 | -3.77% | 9.33% | 5.33% | 5.82% | -2.95% | -12.5% | 16.1% | 7.79% | 7.41% | 20.5% | -2.85%
Cc1cnc(C(=O)N(CCN(C)C)Cc2ccc(Cl)cc2)cn1 | -0.752% | 20.8% | 5.67% | 9.21% | 4.37% | 9.71% | 15.3% | -3.66% | 4.21% | 10.3% | -4.76%
Cc1cnn(CC2CCCCN2CC(=O)Nc2c(C)n[nH]c2C)c1 (stereo unspecified) | -3.93% | 6.33% | 8.13% | 0.215% | -4.62% | -5.81% | 6.86% | 16.1% | 1.04% | 10.1% | -14.4%
Cc1ncsc1C(=O)NCc1cccs1 | 0.275% | 16.2% | -1.61% | 5.83% | 0.464% | 0.185% | 14% | 21.8% | 6.93% | 23.2% | -4.46%
CC(C(=O)N1CCc2ccccc2C1)n1cc(Br)cn1 (stereo unspecified) | -0.393% | 0% | -6.91% | 6.63% | 4.42% | -6.9% | 7.82% | 19.8% | 4.3% | 13.6% | -3.62%
CC(C)CN1C[C@H]2CCN(Cc3cccnc3)CC[C@H]2S1(=O)=O | -4.38% | 8.11% | 2.04% | -0.964% | -2.05% | -5.41% | 16.2% | 21.9% | 1.08% | 5.13% | 1%
Cc1cnc(C(=O)N2CCc3ncnc(C)c3CC2)cn1 | -2.65% | 0% | -0.0548% | 5.51% | -1.39% | -2.79% | 15.8% | 19.6% | 2.08% | 11.1% | -2.02%
COc1ccc(-c2noc(CNC(C)Cn3cccn3)n2)c(OC)c1 (stereo unspecified) | -5.86% | 31.6% | -3.12% | -7.44% | 2.15% | -2.52% | 9.9% | 17.3% | 5.42% | 25.9% | -11.8%
CC1CCCN(Cc2coc(-c3cccc(F)c3)n2)C1 (stereo unspecified) | -5.97% | 2.6% | 8.2% | 7.31% | 1.31% | 2.49% | -0.507% | 3.77% | 5.83% | 2.44% | 0.197%
CCC(CC)c1cc(CNC(=O)N2CCOCC2CC)on1 (stereo unspecified) | -3.39% | 0% | -0.644% | 2.45% | 7.33% | -1.24% | 0.0858% | -31.4% | 0% | 1.24% | -0.017%
O=c1[nH]c(CCN2CCCC(Cn3cncn3)C2)nc2ccccc12 (stereo unspecified) | -4.26% | 13.5% | 0.62% | 16.8% | 6.78% | 0.924% | 2.33% | 14.5% | 4.95% | 11% | -3.63%
